Most compounds without a hit are left out; they make up all but 19% or so of the library.
Shiga toxin inh – blocks Shiga toxin action in Vero cells; Vero cells, Shiga toxin protein synthesis inhibition reporter; inhibition, % at 38.7 µM; hit rate 9.2% among 290,000; AID 2315; in the data active = inhibition mostly above about 28%, no sharp cut-off; inactive = mostly below about 43%; note: 0% is about no effect
Pf growth 48h – inhibits P. falciparum growth in the first generation, 48 h. P. falciparum luciferase growth in erythrocytes, 48 h. hit rate 5.9% among 310,000. Potency, µM (top dose mostly 28.7 µM), for the others: at the top dose activity change, negative = inhibition, hits mostly inhibitors. AID 504832; note: potency is the fitted concentration of half-maximal effect; % is set by controls: 0 for no effect and ±100 for the full control effect
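Luciferase-expressing P. falciparum in infected erythrocytes (2% hematocrit, 0.1% parasitemia final) in RPMI 1640/0.5% Albumax were exposed to compound for 48 hours at 37 C, 5% CO2; growth read as luminescence.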
Pf growth 96h – P. falciparum growth inhibition at 96 hours | P. falciparum luciferase reporter growth, 96 h | hit rate 6.9% among 320,000 | Potency, µM (highest dose often 28.7 µM), for the others: at the top dose activity change, negative = inhibition, most hits filed as inhibitors | AID 504834; note: potency is the fitted concentration of half-maximal effect; % is set by controls: 0 for no effect and ±100 for the full control effect
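Infected RBCs, 2% Hct / 0.05% parasitemia final; luciferase-reporter P. falciparum; cpd 96 h, 37 C, 5% CO2; luciferase detection reagent; luminescence.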
Marburg entry inh – Marburg virus entry inhibition | Potency, µM (doses to about 37.8 µM), for inactives: at the highest dose activity change, negative = inhibition, usual class: inhibitors | Marburg virus pseudotyped entry inhibition, cell reporter | hit rate 1.8% among 300,000 | AID 540276; calls by dose curve; tested in HEK293 cells; note: potency is the fitted concentration of half-maximal effect; % is set by controls: 0 for no effect and ±100 for the full control effect
LASV entry inh – inhibitors of Lassa virus binding or cell entry; Potency, µM (titrated, usually from 37.9 µM), inactives show top-dose activity change, negative = inhibition, usual class: inhibitors; Lassa virus pseudotype entry inhibition, cell reporter; hit rate 1.2% among 300,000; AID 540256; calls by dose curve; tested in HEK293 cells; note: potency is the fitted concentration of half-maximal effect; % is set by controls: 0 for no effect and ±100 for the full control effect; nearly all actives have a fitted effect of over 50% in size
CHX counter – counter-screen hit for Shiga toxin inhibitors, cycloheximide; max response, %; cell reporter, cycloheximide protein synthesis inhibition counterscreen; hit rate 12% among 300,000; in the data active = max response mostly above about 13%, no sharp cut-off; inactive = mostly below about 14%; note: read at 38.3 µM for the half of the compounds with a filed dose; 0% is about no effect
* = called active by the depositor; i = inactive; u = inconclusive; x = no result given; [ ] = another dose, or the depositor's remark. Unless noted, calls come from the whole dose curve; as a rule, active = well fitted inhibition curve with a large enough effect; inconclusive = small, poorly fitted or top-dose-only effect, or another doubt; inactive = no such curve, though single readings can be large or run the other way.

SMILES	Shiga toxin inh	Pf growth 48h	Pf growth 96h	Marburg entry inh	LASV entry inh	CHX counter
COCCN1C(=O)N(c2cccc(OC)c2)C(=O)C1CC(=O)Nc1cccc(F)c1 (stereo not given)	-3	-1%	4.1µM*	x	x	-1
O=C(O)c1cc(C(=O)O)c(-c2ccccc2)c(C(=O)O)c1	-6	2.9µM*	u	-6%	-16%	-2
COc1ccccc1NC(=O)CCC(=O)N(Cc1ccc(OC)c(OC)c1)c1nccs1	-7	0%	16%	18%[46.1 µM]	x	6
CCc1c(C)nc2nc(SCc3ccccc3Cl)[nH]n2c1=O	4	10%	3%	u	u	2
Cc1cccc(N=Nc2c(C)c(C#N)c(O)[nH]c2=O)c1	8	25%	52%	u	20%	14*
O=C(O)CCC(=O)N1N=C(c2cccs2)CC1c1ccc(Br)cc1 (stereo not given)	13	-11%	-17%	x	x	9
COc1ccccc1-c1cc(C(=O)Nc2cc(C)on2)no1	24	-13%	x	-4%	-29%	12
Cc1ccccc1NC(=O)Cc1nc(COC(=O)c2cc([N+](=O)[O-])ccc2NCCO)cs1	x	u	u	u	3%	x
C[C@@H]1O[C@@H](O[C@H]2C[C@@H](O)[C@]3(CO)[C@@H]4C(CC[C@]3(O)C2)[C@@]2(O)CC[C@H](C3COC(=O)C3)[C@@]2(C)C[C@H]4O)[C@H](O)[C@H](O)[C@H]1O (stereo not given in full)	x	-22%	-17%	0.82µM*	x	x
O=C(CSc1ncnc2sccc12)Nc1ccccc1	30	-22%	1%	1%[46.1 µM]	-4%[46.1 µM]	12
COc1ccc(CCC2(C)OCC(CCCCO)O2)cc1 (stereo not given)	x	x	x	13%	-16%	x
CC(C)CC1NC(=O)N(CC(=O)NC2CCCCC2)C1=O (stereo not given)	x	u	21%	16%[46.1 µM]	1%	x
CC(=O)Nc1ccc(Nc2ccc([N+](=O)[O-])cn2)cc1	37	17%	u	u	-2%[46.1 µM]	6
CSc1ccc(CCNC(=O)c2cc3c(-c4ccccc4F)nn(C)c3s2)cc1	x	x	x	-10%[46.1 µM]	-24%[46.1 µM]	x
C=CCN(C(=O)c1ccc2snnc2c1)c1ccccc1	6	-5%	25%	u	u	-8
Cn1c(=O)c(C(=O)NC2CCCCCCC2)c(O)c2ccccc21	14	-4%	u	-26%	8%	-1
CC(C)CNC(=S)N1CCN(C(c2ccccc2)c2ccccc2)CC1	8	u	2.1µM*	u	u	-5
COC(=O)c1ccc(CSc2ncnc3c2nnn3-c2ccc(F)cc2)o1	13	1µM*	20%	13%	22%	-3
CN1CCc2c(sc(NC(=O)c3ccc([N+](=O)[O-])o3)c2C(N)=O)C1	25*	u	u	u	u	27*
O=C(C1CCCCC1)N1CCC(c2nc3ccccc3[nH]2)CC1	-2	-25%	9.3µM*	2%	-1%	2
CCOC(=O)c1c(C)[nH]c(C)c1C(=O)CSc1nnc(-c2ccncc2)n1Cc1ccccc1	-7	x	10µM*	5%	6%	9
CC1=NN(C(N)=S)C(=O)C1N=Nc1cccc([N+](=O)[O-])c1 (stereo not given)	3	-19%	479%	x	x	0
Cc1ccccc1NC(=S)NCC1CCN(C(C)c2ccccc2)C1 (stereo not given)	-16	8%	0%	x	x	-3
CNC(=O)c1ccc(-c2ccc(Cl)c(Cl)c2)s1	66*	u	u	u	-9%[46.1 µM]	42*
COc1cccc(CC2(CO)CCCN(Cc3cc(F)ccc3-n3cccn3)C2)c1 (stereo not given)	-15	13µM*	36%	u	-29%	-4
SMILES	Shiga toxin inh	Pf growth 48h	Pf growth 96h	Marburg entry inh	LASV entry inh	CHX counter
COc1ccc(NC(=O)C2Cc3ccccc3CN2C(=O)c2ccco2)cc1 (stereo not given)	43	-1%	5%	23%[46.1 µM]	22%	21*
C/C(O)=C(/N=O)C(=O)Nc1ccccc1	-10	1%	12µM*	10%	12%	9
C=CCn1c(SC2CCOC2=O)nc2sc(CC)cc2c1=O (stereo not given)	2	62%	2%	-27%	7%	-1
COC(=O)c1cnn2c(C)c(Cc3cccc(F)c3)c(C)nc12	29	u	u	x	x	3
Cc1ccc(C(=O)CNc2cccc(Cl)c2)cc1	30	-21%	6%	-1%	4%	30
COc1ccc2cc3cc(C(=O)NCc4cccs4)oc3nc2c1	-2	5.9µM*	-6%	-1%	u	2
Fc1cc(Cl)c(OCc2noc(-c3ccsc3)n2)c(Cl)c1	35*	292%	74%	x	x	21*
CCO[C@H]1OC(C(=O)NC2CC2)=C[C@@H](c2csc3ccccc23)[C@@H]1CCCO	-14	u	0.19µM*	x	x	-2
CN(C)c1nc(OCCNC(=O)COc2ccc(Cl)cc2Cl)nc(N2CCCCC2)n1	1	u	2.6µM*	u	u	-1
O=C1COc2ccc(C(=O)COC(=O)c3ccccn3)cc2N1	x	28%	4%	3%	u	x
Cc1oc(-c2ccccc2)cc1C(=O)Nc1cccc(C(=O)O)c1	-10	56%	u	-1%	0%	12
CC(=O)c1sc(NC(=O)CCS(=O)(=O)c2ccccc2)nc1C	58*	2%	-1%	x	x	57*
Cc1cccc(-c2nsc(SCC(=O)N3CCCC3)n2)c1	117*	224%	20%	u	u	36*
Cc1ccc(O)c(C2=Nc3ccccc3N=C(c3cccc([N+](=O)[O-])c3)C2)c1	67*	u	-22%	-5%	3%	38*
COCCOC(=O)C1=C(C)NC(=O)NC1c1ccc(OC(=O)c2ccco2)c(OC)c1 (stereo not given)	-12	7%	-18%	12%	13%	-2
CCCC(=O)C1=C(O)C(C(=O)OC)C(C)(C)CC1=Nc1ccccc1 (stereo not given)	-27	4.1µM*	-4%	-21%[46.1 µM]	u	-5
O=C(Nc1cccc(S(=O)(=O)N2CCCCCC2)c1)c1ccc2ccccc2n1	3	u	u	1%	6%	22*
c1ccc(CC2CCN(c3nc4ccccc4n4nnnc34)CC2)cc1	17	-5%	u	16%	2%	8.5*

Assay outcomes from PubChem.
